From PubChem
Rows were chosen to be rich in hits. Some 0.42% of all compounds tested hit in one or more screens of this group.
Tb PFK block: inhibitors of T. brucei phosphofructokinase. 0.17% of 330,000 active. T. brucei PFK, ADP-Glo luminescence. Potency, µM (titrated, usually from 57.5 µM), actives largely listed as inhibitors. O15648. AID 485367; note: nearly all actives have a fitted effect of over 60% in size
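PFK 1.25 nM, F6P 0.5 mM, ATP 0.1 mM, 0.1 M TEA pH 8.0, 5 mM MgCl2, 0.01% Tween20, 0.1% BSA; 45 min RT. ADP-Glo readout. qHTS titration up to 57 uM; curves fitted, compounds curve-classed.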
Chronic BCR inh: blocks chronic active B-cell receptor signaling. ABC-DLBCL IkBa-CBG/CBR reporter, luminescence ratio, 4 h. Potency, µM (doses to about 46.1 µM), usual class: inhibitors. 0.05% of 340,000 active; active = well fitted inhibition curve with a large enough effect in the signal ratio, with a control signal flat, not every such curve was filed as active; inconclusive = small, poorly fitted or top-dose-only effect, or effect the other way, or a change in a side signal; the % refers to the signal ratio
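TMD8 ABC-DLBCL cells carrying doxycycline-inducible green luciferase fused to IkappaBalpha plus unfused red luciferase were exposed to compounds (up to 46 uM) for 4 hrs at 37C. Activity came from the overlap-corrected green/red luminescence ratio.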
B2AR arrestin: beta2AR (human) beta-arrestin recruitment activity. P07550. beta-arrestin recruitment to beta2AR, cell-based reporter. Potency, µM (doses to about 46.1 µM), usual class: activators. 0.02% of 330,000 active. AID 492947; note: nearly all actives have a fitted effect of over 65% in size
Pin1 inh: human Pin1 inhibition; Q13526; Pin1 FP peptide displacement, HiFluor488, 10 min; Potency, µM (highest dose often 115 µM), usual class: inhibitors; 0.009% of 390,000 active; AID 504891; active = well fitted inhibition curve with a large enough effect in the polarisation, with a control signal flat, not every such curve was filed as active; inconclusive = small, poorly fitted or top-dose-only effect, or effect the other way, or a change in a side signal; inactive = no such curve, though single readings can be large or run the other way; the % refers to the polarisation
GLS inh: blocks human kidney-isoform glutaminase activity | Potency, µM (top dose mostly 45.5 µM), hits mostly inhibitors | 0.21% of 410,000 active | O94925 | AID 624170 | GLS enzymatic activity, qHTS titration
Target sequence (O94925 whole entry, looked up, canonical isoform): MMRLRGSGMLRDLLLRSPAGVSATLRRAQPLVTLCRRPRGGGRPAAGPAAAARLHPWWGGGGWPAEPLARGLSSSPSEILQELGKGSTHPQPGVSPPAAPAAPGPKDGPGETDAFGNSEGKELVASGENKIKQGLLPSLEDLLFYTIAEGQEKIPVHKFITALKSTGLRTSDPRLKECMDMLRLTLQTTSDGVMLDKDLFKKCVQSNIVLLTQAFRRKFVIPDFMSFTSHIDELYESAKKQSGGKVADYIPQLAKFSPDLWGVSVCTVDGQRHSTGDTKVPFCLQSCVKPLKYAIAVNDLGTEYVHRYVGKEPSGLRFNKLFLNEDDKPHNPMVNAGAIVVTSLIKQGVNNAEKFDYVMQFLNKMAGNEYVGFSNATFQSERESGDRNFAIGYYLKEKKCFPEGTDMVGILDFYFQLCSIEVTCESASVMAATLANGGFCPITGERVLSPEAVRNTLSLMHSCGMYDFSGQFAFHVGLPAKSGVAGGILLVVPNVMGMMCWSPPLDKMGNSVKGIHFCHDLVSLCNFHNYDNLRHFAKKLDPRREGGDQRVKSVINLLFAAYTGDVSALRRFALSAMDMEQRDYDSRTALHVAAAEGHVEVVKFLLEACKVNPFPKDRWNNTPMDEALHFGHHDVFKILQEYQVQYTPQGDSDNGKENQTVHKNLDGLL
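Glutamate formation by hKGA was monitored fluorometrically using coupled glutamate oxidase, HRP and Amplex Red. Substrate was added as 1 mM L-glutamine solution; incubation was 30 min at RT after an initial read.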
PGK inhibitor: T. brucei PGK inhibition; Potency, µM (series often up to 57.5 µM), hits mostly inhibitors; PGK/GAPDH coupled, Kinase-Glo luminescence, 60 min; 0.043% of 380,000 active; AID 602233; note: nearly all actives have a fitted effect of over 60% in size
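Luminescent ATP detection (Kinase-Glo Plus) follows a 60-minute room-temperature incubation, with wells lacking PGK as controls. Buffer: 100 mM TEA (pH 7.6), 5 mM MgCl2, 0.01% Tween-20. Coupling enzyme GAPDH (100 nM final) supplies unstable 1,3-BPG in-well.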
Each line names hits and unclear results; the compound was inactive in the other large screens. Unless noted, calls come from the whole dose curve; as a rule, active = well fitted curve in the direction sought with a large enough effect; inconclusive = small, poorly fitted or top-dose-only effect, or another doubt; inactive = no such curve, though single readings can be large; an effect the other way counts as inactive or inconclusive.

S=c1[nH]nc(Cc2ccccc2)n1-c1cccc2ccccc12	GLS inh 13µM
CC1=CC(C)(C)N(S(=O)(=O)c2ccc(C)cc2)c2ccccc21	Chronic BCR inh 23µM, Pin1 inh inconclusive
Cn1c2ccccc2c2cc(/C=N/NC(=O)c3cc(O)cc(O)c3)ccc21	Chronic BCR inh inconclusive, Pin1 inh inconclusive, GLS inh 16µM, PGK inhibitor inconclusive
CN(C)c1nc(=NCc2ccco2)ss1	Chronic BCR inh inconclusive, B2AR arrestin 2.2µM, GLS inh inconclusive
N#Cc1nc(NCC(F)F)c2ncn(-c3cccc(Cl)c3)c2n1	none (no result: Tb PFK block, Chronic BCR inh, B2AR arrestin, GLS inh, PGK inhibitor)
COC(=O)c1ccc(N2NC(=O)/C(=C/c3ccc(-c4ccc(Cl)c(C(=O)O)c4)o3)C2=O)cc1	GLS inh inconclusive, PGK inhibitor inconclusive (no result: Pin1 inh)
Cn1c(NCCCN2CCOCC2)nc2c1c(=O)n(Cc1ccc(Cl)cc1)c(=O)n2C	Chronic BCR inh inconclusive, GLS inh 16µM
Oc1ccc(-c2nc3cnccn3c2Nc2ccc3c(c2)OCCO3)cc1	Chronic BCR inh 18µM, Pin1 inh inconclusive
c1ccc(-c2nc3cnccn3c2Nc2ccc3c(c2)OCCO3)cc1	GLS inh inconclusive
Oc1cc(O)cc(/C=C/c2ccc(O)c(O)c2)c1	Tb PFK block 8.5µM, GLS inh inconclusive, PGK inhibitor inconclusive
O=C(N/N=C/c1cc([N+](=O)[O-])ccc1O)NC12CC3CC(CC(C3)C1)C2	GLS inh 10µM
O=C1NN(c2ccc(Cl)c(Cl)c2)C(=O)/C1=C/c1ccc(-c2ccccc2C(=O)O)o1	Chronic BCR inh inconclusive, GLS inh 13µM, PGK inhibitor inconclusive (no result: Pin1 inh)
O=S1(=O)N=C(Sc2cccc3cccnc23)c2ccccc21	none (no result: Tb PFK block, Chronic BCR inh, B2AR arrestin, GLS inh, PGK inhibitor)
Cc1cc(O)c(C=O)c2c1C(=O)Oc1c(CO)c(O)c3c(c1O2)C(O)OC3=O (stereo not given)	Tb PFK block 24µM, Pin1 inh 3.2µM, PGK inhibitor inconclusive
COc1ccc(OC)c(S(=O)(=O)N2CCN(S(=O)(=O)c3ccc4c(c3)OCCO4)CC2)c1	none (no result: Tb PFK block, Chronic BCR inh, B2AR arrestin, GLS inh, PGK inhibitor)
Cc1cc2c(s1)c1cnn(Cc3ccc(SC(F)(F)F)cc3)c(=O)c1n2C	none (no result: Tb PFK block, Chronic BCR inh, B2AR arrestin, GLS inh, PGK inhibitor)
Cn1c(NCCCCO)nc2c1c(=O)n(Cc1ccc(Cl)cc1)c(=O)n2C	Pin1 inh inconclusive, GLS inh 13µM (no result: Tb PFK block, Chronic BCR inh, B2AR arrestin)
C/C(=N/NC(=O)COc1cc(C)ccc1C(C)C)C(=O)O	Chronic BCR inh 10µM
Cc1ccc(C(C)C)c(OCC(=O)NN=C(CCl)CCl)c1	none (no result: Pin1 inh, GLS inh, PGK inhibitor)
O=C(C1CCN(c2nc(-c3ccc(Br)cc3)cs2)CC1)N1CCOCC1	none (no result: Tb PFK block, Chronic BCR inh, B2AR arrestin, GLS inh, PGK inhibitor)
Cc1cc2c(s1)c1cnn(Cc3cccc(Br)c3)c(=O)c1n2C	none (no result: Tb PFK block, Chronic BCR inh, B2AR arrestin, GLS inh, PGK inhibitor)
COc1ccc(CCNC[C@H](O)COc2cccc(C)c2)cc1OC	none (no result: Tb PFK block, Chronic BCR inh, B2AR arrestin, Pin1 inh, PGK inhibitor)
O=C1NN(c2ccccc2)C(=O)/C1=C/c1ccc(-c2ccc(C(=O)O)cc2)o1	Chronic BCR inh inconclusive, Pin1 inh inconclusive, GLS inh 11µM
COc1cc2c(cc1OC)C(SC)=NC(C)(C)C2	Chronic BCR inh 16µM
COc1ccc2c(c1)C(C)=CC(C)(C)N2S(=O)(=O)c1ccc(NC(C)=O)cc1	Chronic BCR inh 4.5µM, Pin1 inh inconclusive
CCCCOc1ccc(CSC(=N)N)cc1Cl	Chronic BCR inh inconclusive, GLS inh 20µM
COC(=O)CCC(=O)OC1(C)C(=O)C=C2C=C(c3ccsc3)OC=C2C1=O (stereo not given)	Pin1 inh inconclusive, GLS inh 13µM (no result: Tb PFK block, Chronic BCR inh, B2AR arrestin)
O=C(O)c1sc(C(=O)O)c(-c2ccccc2)c1-c1ccccc1	none (no result: Tb PFK block, Chronic BCR inh, B2AR arrestin, Pin1 inh)
COc1cccc(C2Nc3ccc4ccccc4c3C3=C2C(=O)CC(C)(C)C3)c1OCC(=O)O (stereo not given)	GLS inh 13µM
CCN1CCN(C(=O)CCN(CC(C)C)c2nc(-c3cccs3)nc3ccccc23)CC1	none (no result: Tb PFK block, Chronic BCR inh, B2AR arrestin, GLS inh, PGK inhibitor)
COc1cc(-c2nc3ccc(C)cn3c2Nc2ccc3c(c2)OCCO3)ccc1O	Chronic BCR inh inconclusive, GLS inh 13µM
CCCCCOc1ccc(Br)cc1CSC(=N)N	none
COc1ccc2c(c1)c(C(=O)N/N=C/c1ccc(O)c(O)c1)c(C)n2C	Tb PFK block inconclusive, Chronic BCR inh inconclusive, Pin1 inh inconclusive, GLS inh 7.1µM
COc1ccc(C2=NC(C)(C)Cc3cc(OC)c(OC)cc32)cc1	none (no result: PGK inhibitor)
